From PMC12136788
Positions count from the first letter of the chain named. The full ranking holds about 24,000 sequences; the median of “enrichment r” is about 0.99, and the highest 2% start at about 3.7. Shown is part of a subset that was picked to be rich in the highest values.

T1: UNK ZnF1-3 (human, UniProt Q9C0B0 31-174)
T1 sequence: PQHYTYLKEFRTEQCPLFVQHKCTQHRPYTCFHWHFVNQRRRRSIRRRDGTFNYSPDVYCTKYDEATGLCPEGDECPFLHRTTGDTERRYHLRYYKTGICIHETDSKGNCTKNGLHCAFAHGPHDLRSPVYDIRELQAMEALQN

B1: 33187691_33187811_5116_3pUTR_ENSG00000170275_ENST00000320954|human|control|control (ssRNA)
RNA: GGGAGUUCUACAGUCCGACGAUCGCCUGCAGAACCAAACAGCAACCACUGAGCUCCAUGCUGAUGGGUCAAAGGACAAGCAAGGCAUCUUAGAGCAGGCCUGGAAGCUCCCACAAAGCUUACAAAUGUGUUUGUUUUUUCGAACAACAGAGGAUUGAGCAUCA
B2: chr6:38652254:38652255:-_ENSG00000124767_ENST00000373365|hu_hu|hu_hu_hu_mus_False|18_18 (ssRNA)
RNA: GGGAGUUCUACAGUCCGACGAUCCGAGAACUUCAUAGCAGGGAAGUCAAGCUUCUGCAGGAGGGUCAGUCCAAGAACCCUCGUAUAAAAAUCCAGGGACUUCUUAGGAUCCUUAAUUCGUAGCAUGGUUUGCUGCAGUAGAAACAACAGAGGAUUGAGCAUCA
B3: chr2:43450610:43450611:-_ENSG00000152518_ENST00000282388|hu_hu|motif|central (ssRNA)
RNA: GGGAGUUCUACAGUCCGACGAUCAGUUAAAUAGUUUUCAUAUUGAGUUGUGGUGCAGUGGUGCGAAUCAACUCAAAACAGCGGAAAAUUCAGCAGUUAUUCUCCAACAAUUACAAAGUAAGCUCUGCGCAAGGCUUCCAGAGGCAACAGAGGAUUGAGCAUCA
B4: chr17:36096658:36096659:-_ENSMUSG00000038762_ENSMUST00000043757|mus_mus|FALSE|FALSE (ssRNA)
RNA: GGGAGUUCUACAGUCCGACGAUCCUGCUUCUCGUACUGCUUUAGCAGCUCUUUCUGCUUCUGCUGGUACAUCUUCUUGAAGGUCAUGUAAUUGCCCCUGUAGUAAUGGAGCCGCUGGGUGUCCAGGUGGAUGAUAUCAGUGCACAACAGAGGAUUGAGCAUCA
B5: chrX:71549400:71549401:+_ENSMUSG00000019087_ENSMUST00000019231|mus_hu|mus_mus_mus_hu_False|28_98 (ssRNA)
RNA: GGGAGUUCUACAGUCCGACGAUCGCAGUAGGAAGAGCAAACCUUUCCAGUCCAGUGCGCUGCAGGGUGGGAAAGCAACAACACGGACACCGUCCCACCCUCAACCCUCUCAGGUGUACAGGGUCACACAAUCUGGGUCAAAGACAACAGAGGAUUGAGCAUCA
B6: chr13:100193180:100193181:-_ENSMUSG00000052727_ENSMUST00000064762|mus_mus|motif|central (ssRNA)
RNA: GGGAGUUCUACAGUCCGACGAUCAUAAUAUAAAGGCUAAAUAAAUUUAAGUUGGAAAACUGGAAGAUAACUCCAUCUUCGGUGAAAGAAAAGUCAACCAGAGGUCUGGAUUUGGCAAGAAGGCUAGAAAUUGUUUCUCUUCACCAACAGAGGAUUGAGCAUCA
B7: chr4:11091628:11091629:+_ENSMUSG00000028211_ENSMUST00000029865|mus_mus|motif|central (ssRNA)
RNA: GGGAGUUCUACAGUCCGACGAUCUUCUUUCUCACUGAAUUCUGGUUCUUGGCUGGAAGAAGUAGUGACUUCGCCGGCAAACAUUUUAUUCAGUCUCUGAAACAUUGUUAAGGCAAGAUUGAGAUUUUGGCUAGAUAUCUUUAUCAACAGAGGAUUGAGCAUCA
B8: chr13:100193180:100193181:-_ENSMUSG00000052727_ENSMUST00000064762|mus_mus|FALSE|FALSE (ssRNA)
RNA: B6 RNA with G80U, G81A
B9: chr17:65337090:65337091:-_ENSG00000197170_ENST00000584008|hu_hu|FALSE|FALSE (ssRNA)
RNA: GGGAGUUCUACAGUCCGACGAUCACCAGUCAUUUAAUAAAUUAUUUGGAUCCUUGGGUCUCUGGAAGUUGAUAAUUCCUGCUAAUCUGUCUACUUUAGCAAAGAUGGUCUUGUUAACUACUAGAUUUGAGAGAAAGGCUUCGGCAACAGAGGAUUGAGCAUCA
B10: chr1:182797045:182797046:+_ENSMUSG00000038806_ENSMUST00000038091|mus_hu|FALSE|FALSE (ssRNA)
RNA: GGGAGUUCUACAGUCCGACGAUCAGACUCAAGCUAAAUAGAAGAAAGAAAAUAACAGAAAUUAAUUAUAUAAACAAUUGAGAAAAAUAAAACCAAAGGUUGGUUCUUUAAAAGUUAUAUCGUCGGCCAGGCACGGUGGCUCACCAACAGAGGAUUGAGCAUCA
B11: 134340332_134340452_1702_CDS_ENSG00000130723_ENST00000357304|human|control|control (ssRNA)
RNA: GGGAGUUCUACAGUCCGACGAUCAGGGCCGUUUUCCUGGGGAGAUGCCUUCUCAGCACUUGGAGACCAGGGCACUUCCUUCUCUGCCUGCUUCCGGGCCUCACCUGCCUUUCGUGCCUGCUUACACUUCUGGUCCAGCUGCUUCAACAGAGGAUUGAGCAUCA
B12: 79156280_79159801_5654_CDS_ENSMUSG00000039414_ENSMUST00000097281|mouse|control|control (ssRNA)
RNA: GGGAGUUCUACAGUCCGACGAUCACUGCUGGCAGACCACAGGAAGAGCGCAAUGGCUGUGAGUGUGCUCACUUCGUCAGGUGCGGGCAUACAGUCAUCUGGUUGAGAAUAUUCCAGGAUGCAGGCAAGGGUGCUCCGGAUUAGCAACAGAGGAUUGAGCAUCA
B13: chr10:40656395:40656396:+_ENSMUSG00000019831_ENSMUST00000105509|mus_mus|FALSE|FALSE (ssRNA)
RNA: GGGAGUUCUACAGUCCGACGAUCUUGUGAUGGAGGAGAUGGAGGCAUUAAUGGAGCAUGGGGACCCGGGGCAGUAGAUGGUGCUGGAUGGAGCCCAGAGGGAGGAUGAGCAAGAGCUGCAACUGCGACAGGAGAUGAUGGCCGCAACAGAGGAUUGAGCAUCA
B14: chr4:144460044:144460045:+_ENSG00000153147_ENST00000283131|hu_mus|hu_hu_hu_mus_False|8_68 (ssRNA)
RNA: GGGAGUUCUACAGUCCGACGAUCACGGUCCAUAGCCUGAAGAUCAACUUGCGGAUUCCAAUCUGAGUCAUACAAAAUGACUACAUCAGCAGUUGCAAGAUUGAUGCCCAGACCACCAGCACGUGUGCUUAACAUGAAUACAAACAACAGAGGAUUGAGCAUCA

biological target: T1, UNK ZnF1-3; experiment: nsRBNS (natural sequence RNA bind-n-seq); RBNS binding buffer (assumed for nsRBNS): 25 mM Tris pH 7.5, 150 mM KCl, 3 mM MgCl2, 0.01% Triton X-100, 500 ug/ml BSA, 20 U/ml SUPERase-In, 4 C; UNK is unkempt and MSI1 is Musashi-1; names of the RNAs are library labels; protein concentration not given here; high values mean tight binding

| Binder | binding signal [enrichment R] |
| --- | --- |
| B1 | 1.65 |
| B2 | 0.56 |
| B3 | 1.75 |
| B4 | 0.639 |
| B5 | 0.931 |
| B6 | 6.8 |
| B7 | 0.789 |
| B8 | 3.86 |
| B9 | 1.44 |
| B10 | 14.2 |
| B11 | 0.675 |
| B12 | 1.35 |
| B13 | 3.38 |
| B14 | 0.925 |
